Measured potencies and affinities stand elsewhere.

In one assay the test system is Staphylococcus aureus. To be noted: Concentration 32 ug.mL-1;; ASSAY_TEST Inhibition of Bacterial Growth; detection method Absorption (OD600); MEDIA CAMHB; plate type 384well; NBS; CORNING #3640; time 18 hr.
Another assay relates to Escherichia coli. To be noted: Concentration 32 ug.mL-1;; ASSAY_TEST Inhibition of Bacterial Growth; detection method Absorption (OD600); MEDIA CAMHB; plate type 384well; NBS; CORNING #3640; time 18 hr.

In the case of `Cc1ccc(-n2ccn3c(=O)n(Cc4ccccc4)nc3c2=O)cc1C`, the figures for the Inhibition in the assay with Staphylococcus aureus and with Escherichia coli were 5.93% and -8.73%, respectively.
The matching figures for `Cc1cccc(NC(=O)Cn2nc3c4cc(-c5ccc(Cl)cc5)nn4ccn3c2=O)c1`: 3.19% and -7.53%.
The matching figures for `COc1ccc(CN(c2ccc(F)cc2)S(=O)(=O)c2ccc3nnc(C)n3c2)cc1F`: -10.32% and -13.96%.
`Cc1cc2nn(CC(=O)NCc3ccccc3)c(=O)n2c(-c2ccc(C(F)(F)F)cc2)n1`: the Inhibition is listed as 13.36% in the assay on Staphylococcus aureus and -8.01% in the assay with Escherichia coli.
In the case of `O=C(CSc1nc2ccccc2n2cnnc12)Nc1ccc2c(c1)OCCO2`, the Inhibition in the assay on Staphylococcus aureus is on record as 6.86%; in the assay with Escherichia coli, 5.63%.
With `COc1ccc(NC(=O)CSc2nc3ccccc3n3c(C(C)C)nnc23)cc1Cl`, the Inhibition is on record as -3.22% with Staphylococcus aureus and -5.08% in the assay with Escherichia coli.
For the compound `COc1ccc(NC(=O)Cn2nc3c(Oc4ccc(C)cc4)nccn3c2=O)cc1Cl`, the Inhibition in the assay on Staphylococcus aureus is recorded as -1.59%; in the assay on Escherichia coli, -3.22%.
On to `C=Cc1ccc(CN(c2ccc(Cl)cc2)S(=O)(=O)c2cccn3c(C)nnc23)cc1`, for which the values for the Inhibition with Staphylococcus aureus and with Escherichia coli were 6.06% and -3.28%, respectively.
In the same order, the values of `COc1cccc(-n2ccn3c(SCC(=O)c4c[nH]c5ccc(OC)cc45)nnc3c2=O)c1` are 11.97% and -2.96%.
The matching figures for `Cc1ccc(Oc2nccn3c(=O)n(CC(=O)Nc4cc(F)ccc4F)nc23)cc1`: 15.96% and -1.03%.
Turning to `O=C(Cn1nc2nc(Nc3ccc(F)cc3)ccn2c1=O)NCC1CCCO1` (stereo unspecified), the results for the Inhibition in the assay with Staphylococcus aureus and with Escherichia coli were 2.52% and -9.11%, respectively.
Consider `COc1cc(NC(=O)C(C)Sc2nnc3c(=O)n(-c4ccc(F)cc4)ccn23)cc(OC)c1` (stereo unspecified), for which the Inhibition was 6.77% in the assay on Staphylococcus aureus and -6.93% with Escherichia coli.
The matching figures for `Cc1ccc(NC(=O)Cn2nc3ccc(SC(C)(C)C)nn3c2=O)cc1C`: -0.92% and 2.46%.
`Cc1ccc(N(Cc2ccccc2F)S(=O)(=O)c2ccc3nncn3c2)cc1`: the Inhibition in the assay on Staphylococcus aureus is given as -11.4%; with Escherichia coli it was -11.46%.
As to `O=C(Cn1nc2c(SC3CCCCC3)nccn2c1=O)Nc1ccccc1Br`, the Inhibition is given as -0.6% in the assay on Staphylococcus aureus and -5.42% in the assay on Escherichia coli.
The matching figures for `COc1ccc(CNC(=O)Cn2nc3c(Sc4ccc(C)cc4C)nccn3c2=O)cc1`: 6.57% and -1.79%.
In the same order, the values of `CCc1ccccc1Sc1nccn2c(=O)n(CC(=O)N3CCN(c4ccccc4)CC3)nc12` are -10.72% and -11.22%.
Turning to `CCCCn1c(=O)c2sccc2n2c(=O)n(CC(=O)N(C)c3ccccc3)nc12`, the Inhibition with Staphylococcus aureus is -8.63%; in the assay on Escherichia coli it was -12.98%.
In the case of `O=C(CSc1nnc2c(=O)n(-c3ccc(Br)cc3)ccn12)Nc1cccc(F)c1`, the Inhibition is on record as 9.13% in the assay with Staphylococcus aureus and -1.52% in the assay with Escherichia coli.
The matching figures for `COc1ccc(NC(=O)Cn2nc3ccc(SC4CCCCC4)nn3c2=O)c(OC)c1`: 7.02% and -7.62%.
In the same order, the values of `COc1ccc(NC(=O)Cn2c(=O)c3nnc(C(C)C)n3c3ccccc32)cc1Cl` are 10.36% and 0.69%.
In the same order, the values of `Cc1ccc(-c2cc3c4nn(CC(=O)Nc5ccccc5Br)c(=O)n4ccn3n2)cc1C` are 9.34% and -2.39%.
Take `COc1ccc(NC(=O)Cn2nc3c(SC4CCCCC4)nccn3c2=O)cc1OC`: the values for the Inhibition in the assay on Staphylococcus aureus and in the assay on Escherichia coli were 4.77% and -3.78%, respectively.
In the same order, the values of `Cc1ccc(Oc2nccn3c(=O)n(CC(=O)Nc4ccc(F)cc4F)nc23)cc1` are 19.59% and -0.38%.
In the same order, the values of `CCc1ccccc1NC(=O)Cn1nc2cc(C)nc(Nc3ccc(F)c(C)c3)n2c1=O` are -15.94% and -1.7%.
In the same order, the values of `O=C(Cn1nc2c(SCc3ccccc3)nccn2c1=O)NCc1ccccc1` are -16.25% and -19.33%.
In the case of `O=C(Cn1nc2c(SC3CCCCC3)nccn2c1=O)Nc1cccc(Br)c1`, the results for the Inhibition in the assay with Staphylococcus aureus and in the assay on Escherichia coli were -4.73% and -7.3%, respectively.
Consider `Cc1ccc(NC(=O)CSc2nnc3c4cc(-c5ccccc5)nn4ccn23)c(C)c1`, for which the Inhibition is given as -9.27% in the assay on Staphylococcus aureus and -11.37% in the assay with Escherichia coli.
As for `COc1cccc(Sc2nc3ccccc3n3c(=O)n(CC(=O)Nc4ccccc4)nc23)c1`, the Inhibition is on record as -1.75% with Staphylococcus aureus and -6.94% in the assay on Escherichia coli.
Take `COc1cccc(Oc2nccn3c(=O)n(CC(=O)Nc4ccc(Br)cc4F)nc23)c1`: the Inhibition is 14.87% in the assay on Staphylococcus aureus and -0.07% with Escherichia coli.
For the compound `O=c1n(Cc2cccc(C(F)(F)F)c2)nc2ccc(S(=O)(=O)N3CCCCC3)cn12`, the Inhibition in the assay on Staphylococcus aureus was 14.29%; with Escherichia coli, 0.28%.
The matching figures for `O=c1c2sccc2n2c(=O)n(Cc3ccccc3F)nc2n1CCc1ccccc1`: 9.4% and 0.41%.
In the same order, the values of `Cc1ccc(C)c(S(=O)(=O)Nc2ccc3nncn3n2)c1` are 15.24% and 1.21%.
The matching figures for `CCOc1ccc(-n2ccn3c(SC(C)C(=O)Nc4ccc(OC)cc4)nnc3c2=O)cc1` (stereo unspecified): 5.98% and -5.92%.
Turning to `COc1ccc(N(Cc2ccc(F)cc2)S(=O)(=O)c2ccc3nncn3c2)cc1`, the Inhibition is listed as -7.56% with Staphylococcus aureus and -2.8% with Escherichia coli.
`O=S(=O)(c1ccc2nncn2c1)N(Cc1ccccc1F)c1ccc2c(c1)OCCO2`: the Inhibition is on record as 5.05% in the assay on Staphylococcus aureus and -6.13% with Escherichia coli.
The matching figures for `CCc1ccc(NC(=O)Cn2nc3c(Oc4cccc(OC)c4)nccn3c2=O)cc1`: 5.31% and -1.12%.
Consider `Cc1nnc2c(S(=O)(=O)N(Cc3cccc(F)c3)c3ccc(C(C)C)cc3)cccn12`, for which the Inhibition is reported as 15.47% with Staphylococcus aureus and -0.86% with Escherichia coli.
In the same order, the values of `O=c1c2sccc2n2c(=O)n(Cc3ccc(Cl)cc3)nc2n1Cc1cccs1` are -8.27% and -9.25%.
As for `Cc1ccc(C)c(CN(c2cccc(Cl)c2)S(=O)(=O)c2cccn3c(C)nnc23)c1`, the results for the Inhibition in the assay with Staphylococcus aureus and in the assay on Escherichia coli were 11.55% and -2.76%, respectively.
Regarding `CC(C)Cn1c(=O)c2sccc2n2c(=O)n(Cc3ccc(N4CCCC4=O)cc3)nc12`, the Inhibition with Staphylococcus aureus is given as -1.91%; with Escherichia coli it was -2.57%.
On to `Cc1ccc(NC(=O)CSc2nnc3n(CC4CCCO4)c(=O)c4sccc4n23)cc1F` (stereo unspecified), for which the Inhibition was 4.36% in the assay with Staphylococcus aureus and -6.16% in the assay with Escherichia coli.
Turning to `Cc1ccccc1-c1noc(Cn2nc3ccc(-c4ccccc4)nn3c2=O)n1`, the Inhibition in the assay with Staphylococcus aureus was -12.29%; in the assay on Escherichia coli, -7.81%.
For the compound `Cc1cc(C)cc(NC(=O)Cn2nc3c(N4CCCC4)nccn3c2=O)c1`, the values for the Inhibition in the assay with Staphylococcus aureus and with Escherichia coli were 12.35% and -0.75%, respectively.
For `O=C(Cn1nc2ccc(Sc3cccc(F)c3)nn2c1=O)Nc1ccc(Cl)cc1`, the Inhibition in the assay on Staphylococcus aureus was 7.1%; in the assay with Escherichia coli, -8.49%.
The matching figures for `Cc1ccc(-c2ccc3nn(Cc4ccc5c(c4)OCO5)c(=O)n3n2)cc1C`: -7.66% and -8.33%.
The matching figures for `COc1ccccc1-n1ccn2c(SCC(=O)NCc3ccc(Cl)cc3)nnc2c1=O`: 12.53% and -3.51%.
`C=Cc1ccc(Cn2nc3c(=O)n(-c4ccc(C)c(C)c4)ccn3c2=O)cc1`: the Inhibition in the assay with Staphylococcus aureus was determined as 0.4%; with Escherichia coli it was 3.59%.
As for `COc1ccc(-c2cc3c4nnc(CCC(=O)NCc5ccc(OC)c(OC)c5)n4ccn3n2)cc1`, the Inhibition in the assay on Staphylococcus aureus is on record as 6.96%; in the assay on Escherichia coli, -5.17%.
For the compound `CCCNC(=O)CSc1nnc2c(=O)n(-c3ccc(F)cc3)ccn12`, the Inhibition in the assay with Staphylococcus aureus is -5.35%; with Escherichia coli it was -1%.
In the same order, the values of `CCc1nnc2c(S(=O)(=O)N(Cc3cccc(F)c3)c3ccc(C)c(C)c3)cccn12` are 17.57% and 2.28%.
Consider `Cc1ccc(NC(=O)Cn2nc3c4c5c(sc4ncn3c2=O)CCCC5)cc1C`, for which the Inhibition in the assay with Staphylococcus aureus is recorded as 0.13%; with Escherichia coli, -5.89%.
The matching figures for `Cc1ccc(Oc2nccn3c(=O)n(CC(=O)NCc4cccs4)nc23)cc1`: 11.07% and 1.37%.
`O=C(Cn1nc2c3c4c(sc3ncn2c1=O)CCCC4)NCCc1ccc(Cl)cc1`: the Inhibition amounted to 7.1% with Staphylococcus aureus and 2.28% in the assay on Escherichia coli.
The matching figures for `COc1ccc(OC)c(NC(=O)Cn2nc3ccc(-c4ccc(C)cc4)nn3c2=O)c1`: -7.96% and -11.89%.
Take `CCc1cccc(NC(=O)Cn2nc3c(Sc4ccc(C)cc4C)nccn3c2=O)c1`: the figures for the Inhibition in the assay with Staphylococcus aureus and with Escherichia coli were -6.82% and -19.78%, respectively.
The matching figures for `CCOc1ccc(C(=O)CSc2nnc3c(=O)n(-c4cccc(OC)c4)ccn23)cc1`: 5.74% and -13.86%.
In the same order, the values of `CCc1nnc2c(S(=O)(=O)N(Cc3cccc(C)c3)c3cccc(Cl)c3)cccn12` are 2.53% and -7.38%.
In the same order, the values of `COc1ccc(-c2cc3c4nnc(SCC(=O)NCc5ccc(C)cc5)n4ccn3n2)cc1` are -10.11% and 0.51%.
For `CCCN(C)c1nccn2c(=O)n(CC(=O)Nc3ccc(F)cc3)nc12`, the Inhibition is on record as 13.38% with Staphylococcus aureus and -2.86% in the assay with Escherichia coli.
As for `CC(C)c1nnc2c(=O)n(CC(=O)Nc3cccc(Cl)c3)c3ccccc3n12`, the Inhibition in the assay with Staphylococcus aureus was 5.77%; in the assay with Escherichia coli, -3.24%.
In the case of `Cc1cccc(NC(=O)CSc2nnc3c(=O)n(-c4ccccc4)ccn23)c1`, the figures for the Inhibition with Staphylococcus aureus and with Escherichia coli were 7.18% and -6.81%, respectively.
The matching figures for `O=C(CSc1nnc2c(=O)n(-c3cccc(F)c3)ccn12)c1ccc(F)cc1`: 5.39% and 1.51%.

By Inhibition is commonly meant the relative decrease from the control value, in per cent.

Source of the values: ChEMBL document CHEMBL4513146, “CO-ADD screening of Karazin Kharkiv National University (Ukraine) compounds”.
